Experimental data from PubChem BioAssay AID1159580 (chemical genetic matrix, 2015).
About 2,000 (36%) of roughly 5,500 compounds were called active. Not shown: some 18% with an inconclusive outcome. No stated cut-off is given here; in the data, active means normalized growth mostly below about 0.91 (no sharp cut-off); inconclusive means no clear call, values can overlap the other calls; inactive means mostly above about 0.92. The list shows a part of the results.

Test: chemical genetic growth profiling, strain panel (AID 1159580);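 further: tested at 20 µM; growth read once vehicle control cultures reached saturation at 30 °C; 1 = growth at the plate median or of vehicle wells; lower values mean less growth of the strain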
Conditions: growth OD

Measured: normalized growth

CC1(C)S[C@@H]2[C@H](NC(=O)Cc3ccccc3)C(=O)N2[C@H]1C(=O)O
inactive: S. cerevisiae deletion strains, locus YJR066W, strain TOR1, hits give low values 0.941 | S. cerevisiae deletion strains, locus YKL009W, strain mrt4, hits give low values 1 | S. cerevisiae deletion strains, locus YKL068W, hits give low values 1 | S. cerevisiae deletion strains, locus YKL085W, strain MDH1 (second series), hits give low values 1 | S. cerevisiae deletion strains, locus YKL085W, strain MDH1, hits give low values 1 | S. cerevisiae deletion strains, locus YKL160W, strain elf1, hits give low values 1.01 | S. cerevisiae deletion strains, locus YKL190W, strain CNB1, hits give low values 1.01 | S. cerevisiae deletion strains, locus YKR001C, strain vps1, hits give low values 1.01 | S. cerevisiae deletion strains, locus YKR026C, strain gcn3, hits give low values 1.03 | S. cerevisiae deletion strains, locus YKR091W, strain srl3, hits give low values 1.01 | S. cerevisiae deletion strains, locus YLL001W, strain dnm1, hits give low values 1.03 | S. cerevisiae deletion strains, locus YLL026W, hits give low values 1.02 | S. cerevisiae deletion strains, locus YLL041C, strain sdh2, hits give low values 1.01 | S. cerevisiae deletion strains, locus YLR027C, strain aat2, hits give low values 1.03 | S. cerevisiae deletion strains, locus YLR039C, strain RIC1, hits give low values 1.04 | S. cerevisiae deletion strains, locus YLR058C, strain SHM2, hits give low values 1 | S. cerevisiae deletion strains, locus YLR102C, strain apc9, hits give low values 1.02 | S. cerevisiae deletion strains, locus YLR113W, strain HOG1, hits give low values 0.986 | S. cerevisiae deletion strains, locus YLR221C, strain rsa3, hits give low values 1.03 | S. cerevisiae deletion strains, locus YLR258W, strain gsy2, hits give low values 1.03 | S. cerevisiae deletion strains, locus YLR262C, strain YPT6 (second series), hits give low values 1 | S. cerevisiae deletion strains, locus YLR262C, strain YPT6, hits give low values 1.02 | S. cerevisiae deletion strains, locus YLR268W, strain sec22, hits give low values 1.02 | S. cerevisiae deletion strains, locus YLR320W, strain mms22, hits give low values 1.04 | S. cerevisiae deletion strains, locus YLR330W, strain CHS5, hits give low values 1 | S. cerevisiae deletion strains, locus YLR342W, strain FKS1 (second series), hits give low values 1.01 | S. cerevisiae deletion strains, locus YLR342W, strain FKS1, hits give low values 1.03 | S. cerevisiae deletion strains, locus YLR357W, strain rsc2, hits give low values 1.03 | S. cerevisiae deletion strains, locus YLR370C, strain arc18, hits give low values 1.03 | S. cerevisiae deletion strains, locus YLR371W, strain rom2, hits give low values 1.02 | S. cerevisiae deletion strains, locus YLR384C, strain iki3, hits give low values 1.03 | S. cerevisiae deletion strains, locus YLR418C, strain cdc73, hits give low values 1.03 | S. cerevisiae deletion strains, locus YML016C, strain PPZ1, hits give low values 1.01 | S. cerevisiae deletion strains, locus YML032C, strain rad52, hits give low values 1.02 | S. cerevisiae deletion strains, locus YML120C, strain ndi1, hits give low values 1.04 | S. cerevisiae deletion strains, locus YML124C, strain tub3, hits give low values 1.02 | S. cerevisiae deletion strains, locus YMR058W, strain fet3, hits give low values 1.01 | S. cerevisiae deletion strains, locus YMR078C, strain ctf18, hits give low values 1.03 | S. cerevisiae deletion strains, locus YMR125W, strain sto1, hits give low values 1.06 | S. cerevisiae deletion strains, locus YMR129W, hits give low values 1.03 | S. cerevisiae deletion strains, locus YMR205C, strain PFK2, hits give low values 1.03 | S. cerevisiae deletion strains, locus YMR223W, strain ubp8, hits give low values 1.02 | S. cerevisiae deletion strains, locus YMR231W, strain pep5, hits give low values 1.03 | S. cerevisiae deletion strains, locus YMR263W, strain SAP30, hits give low values 1 | S. cerevisiae deletion strains, locus YMR307W, strain GAS1, hits give low values 1.01 | S. cerevisiae deletion strains, locus YNL067W, strain RPL9B, hits give low values 1 | S. cerevisiae deletion strains, locus YNL071W, strain lat1, hits give low values 1.02 | S. cerevisiae deletion strains, locus YNL128W, strain TEP1, hits give low values 1.01 | S. cerevisiae deletion strains, locus YNL183C, strain NPR1, hits give low values 0.944 | S. cerevisiae deletion strains, locus YNL209W, strain ssb2, hits give low values 1.02 | S. cerevisiae deletion strains, locus YNL233W, strain BNI4, hits give low values 0.999 | S. cerevisiae deletion strains, locus YNL248C, strain rpa49, hits give low values 1.03 | S. cerevisiae deletion strains, locus YNL250W, strain rad50, hits give low values 1.02 | S. cerevisiae deletion strains, locus YNL271C, strain bni1, hits give low values 1.02 | S. cerevisiae deletion strains, locus YNL298W, strain CLA4, hits give low values 1.01 | S. cerevisiae deletion strains, locus YNL307C, strain MCK1, hits give low values 1.03 | S. cerevisiae deletion strains, locus YNL322C, strain KRE1 (second series), hits give low values 1.04 | S. cerevisiae deletion strains, locus YNR049C, strain mso1, hits give low values 1.01 | S. cerevisiae deletion strains, locus YNR052C, strain pop2, hits give low values 1.02 | S. cerevisiae deletion strains, locus YOL006C, strain TOP1, hits give low values 1.02 | S. cerevisiae deletion strains, locus YOL012C, strain htz1 1.12 | S. cerevisiae deletion strains, locus YOL147C, strain pex11, hits give low values 1.02 | S. cerevisiae deletion strains, locus YOR001W, strain rrp6, hits give low values 1.04 | S. cerevisiae deletion strains, locus YOR061W, strain CKA2, hits give low values 1.01 | S. cerevisiae deletion strains, locus YOR069W, strain VPS5, hits give low values 0.998 | S. cerevisiae deletion strains, locus YOR070C, strain gyp1, hits give low values 1.03 | S. cerevisiae deletion strains, locus YOR080W, strain dia2, hits give low values 1.02 | S. cerevisiae deletion strains, locus YOR083W, strain WHI5, hits give low values 0.987 | S. cerevisiae deletion strains, locus YOR106W, strain vam3, hits give low values 1.03 | S. cerevisiae deletion strains, locus YOR136W, strain idh2, hits give low values 1.02 | S. cerevisiae deletion strains, locus YOR144C, strain elg1, hits give low values 1.02 | S. cerevisiae deletion strains, locus YOR184W, strain ser1, hits give low values 1.06 | S. cerevisiae deletion strains, locus YOR231W, strain MKK1, hits give low values 0.994 | S. cerevisiae deletion strains, locus YOR265W, strain rbl2, hits give low values 1.01 | S. cerevisiae deletion strains, locus YOR270C, strain vph1, hits give low values 1.13 | S. cerevisiae deletion strains, locus YOR290C, strain snf2, hits give low values 1.03 | S. cerevisiae deletion strains, locus YOR316C, strain cot1, hits give low values 1.02 | S. cerevisiae deletion strains, locus YPL051W, strain arl3, hits give low values 1.03 | S. cerevisiae deletion strains, locus YPL055C, strain LGE1, hits give low values 1.01 | S. cerevisiae deletion strains, locus YPL078C, strain atp4, hits give low values 1.03 | S. cerevisiae deletion strains, locus YPL106C, strain sse1, hits give low values 1.02 | S. cerevisiae deletion strains, locus YPL240C, strain hsp82, hits give low values 1.02 | S. cerevisiae deletion strains, locus YPL256C, strain CLN2, hits give low values 0.966 | S. cerevisiae deletion strains, locus YPR119W, strain clb2, hits give low values 1.03 | S. cerevisiae deletion strains, locus YPR141C, strain kar3, hits give low values 1.01 | S. cerevisiae deletion strains, locus YPR163C, strain tif3, hits give low values 1.03 | S. cerevisiae deletion strains, locus YPR167C, strain met16, hits give low values 1.02 | S. cerevisiae deletion strains, strain wtn01, hits give low values 1.01 | S. cerevisiae strains, strain wild type, hits give low values 1
